These results are taken from PubChem BioAssay AID493244 (The Scripps Research Institute Molecular Screening Center, 2011).

Where “and” joins values, the source holds several entries; their conditions need not be identical. Identical values can stand only once. About 390 (0.11%) of roughly 340,000 compounds were called active.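 The calls were made as follows: active = inhibition above the mean inhibition of all tested compounds plus 3 SD (cut at about 17% in these data); inactive = the rest.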 What follows is part of a selection rich in actives, with near analogues and random picks from the rest.

The experiment concerns the target Troponin I, cardiac muscle (Homo sapiens) + Troponin T, cardiac muscle (Homo sapiens) + Troponin C, slow skeletal and cardiac muscles (Homo sapiens) (UniProt P19429+P45379+P63316). Kind of experiment: calcium desensitizers of cardiac thin filaments – biochemical, IANBD-TnC fluorescence, EC70 calcium, primary screen (AID 493244).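 Also: assay run at fixed EC70 calcium of 1.6 mM.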 To be noted: IANBD-labeled cardiac RTF, Ca2+ fluorescence; at 7.15 µM; active compounds read high.
The inhibition is the drop in the measured response relative to a control, in per cent. Turning to `COc1ccc(/C=C(/NC(=O)c2ccccc2)C(=O)Nc2cccc(C(=O)O)c2)cc1`, the inhibition was -3.42% (inactive). To `COc1ccc(CCC(=O)Nc2ccc(Cl)c(S(=O)(=O)N3CCOCC3)c2)cc1OC` belongs -10.9% (inactive); to `Cc1ccc2c(c1)N(CC(=O)N1CCCC(C)C1)C(=O)CO2` (stereo not given), -10.6% (inactive). Take `CSCC[C@H](NC(=O)N1CCn2c1nc1ccccc12)C(=O)NC1CCCCC1`: the inhibition was -6.71% (inactive). For `Cc1cc(C(=O)Nc2ccc(C)c(S(=O)(=O)N3CCOCC3)c2)c2ccccc2n1` the value was 5.27% (inactive); for `CCCCOc1ccc(C(=O)NCC(=O)OCC(=O)N2CCN(S(=O)(=O)c3ccc(C)cc3C)CC2)cc1`, -7.59% (inactive). With `O=C(Nc1ccccc1)c1nnsc1S(=O)(=O)c1ccc(Cl)cc1`, the inhibition is -4.97% (inactive). For `CC1(C)CC(=O)C=C(NCc2ccncc2)C1` the value was -4.04% (inactive). To `CC(=O)c1nn(-c2cccc(C(F)(F)F)c2)c(=O)[nH]c1=O` belongs -1.11% (inactive). For `COc1cc(C(=O)Nn2c(O)c(C3=c4ccccc4=NC3=O)sc2=S)ccc1O` the value was -0.38% (inactive); for `CC(C)CC(=O)c1c[nH]c(C(=O)NCc2ccccc2)c1`, -10.5% (inactive); for `O=C(CN1CCOCC1)Nc1cccc([N+](=O)[O-])c1`, -4.8% (inactive).

`O=C(O)c1cccc(S(=O)(=O)Nc2ccc(O)cc2Sc2nc3ccccc3s2)c1`: the inhibition was 20.3% (active). For `COC(=O)c1ccc(COC(=O)CNC(=O)c2cccc(OC)c2)o1` the value was -10.2% (inactive). To `O=S(=O)(Oc1ccccc1C(=S)N1CCOCC1)c1ccc(Cl)cc1` belongs 1.09% (inactive); to `C=CCn1c(N)cc(=O)nc1SCC(=O)Nc1cccc2ccccc12`, -2.98% (inactive); to `CCCOc1ccc(N2C(=O)CC(N(CCc3ccc(S(N)(=O)=O)cc3)C(C)=O)C2=O)cc1` (stereo not given), 11.4% (inactive). For `Cc1cc2oc(=O)cc(-c3ccccc3)c2c(C)c1-c1ccc(OC(F)(F)F)cc1` the value was -2.33% (inactive); for `CCn1c(SCc2cc(=O)n3ccsc3n2)nc2ccccc21`, -0.11% (inactive).

Turning to `C=CCC(CC=C)(C(N)=O)c1ccccc1`, the inhibition was -6.01% (inactive). For `Cc1ccc2c(cnn2C(=O)CCC(=O)NC2CCCC2)c1` the value was 6.54% (inactive); for `COc1cc(C(=O)N(C)Cc2cccc(OC)c2OC)ccc1OCC(=O)Nc1cccc(C(F)(F)F)c1`, 6.06% (inactive). For `CCN1C(=O)/C(=C2\SC(N3CCCCC3)=NC2=O)c2ccccc21` the value was -0.1% (inactive).

In the case of `CN(CC1CCCO1)S(=O)(=O)c1ccc(C(=O)Nc2ccc(F)cc2)cc1` (stereo not given), the inhibition is 1.44% (inactive). For `Cc1ccc(C(=O)OCC(=O)NCc2cc(C)c(O)c(C)c2)cc1S(=O)(=O)N1CCCCC1` the value was 0.34% (inactive); for `Cc1ccc(NC(=O)NC2CCCCC2)cc1S(=O)(=O)N1CCOCC1`, 21.9% (active); for `COc1ccc(CCNC(=O)COC(=O)c2ncc(Cl)c(Cl)c2Cl)cc1OC`, 4.89% (inactive). As for `COc1ccc(S(=O)(=O)NC(C)c2ccccc2)cc1C(=O)N1CCCCC1` (stereo not given), the inhibition is -3.2% (inactive). To `COC(=O)C1(C)NC(c2ccccc2OC)C2C(=O)N(c3ccccc3)C(=O)C21` (stereo not given) belongs -1.37% (inactive); to `Cc1nnc(NC(=O)CCC(=O)N2CCC(C)CC2)s1`, -6.77% (inactive); to `Cc1csc(/N=C/N(C)C)c1C#N`, 5.98% (inactive). For `Cc1c(CCOC(=O)CC23CC4CC(CC(C)(C4)C2)C3)sc[n+]1Cc1ccc([N+](=O)[O-])cc1` the value was -12.4% (inactive) and -2.7% (inactive). For `Cc1cc(C)n(Cc2cnc(N3CCOCC3)s2)n1` the value was 9.55% (inactive); for `CCOC(=O)c1nnn2c1nc(N1CCN(c3ccccc3)CC1)c1ccccc12`, -5.69% (inactive); for `CCNC(=S)NCC`, -5.85% (inactive). As for `CCC(C)CN1CCC(CO)(Cc2ccccc2Cl)CC1` (stereo not given), the inhibition was 2.96% (inactive). To `O=C(NCCC1CCCCN1S(=O)(=O)c1ccc(F)cc1)C(=O)NC1CC1` (stereo not given) belongs -3.06% (inactive); to `C/C(=N\NC(=O)COc1ccc(C)cc1[N+](=O)[O-])c1ccc2c(c1)OCCO2`, -7.39% (inactive); to `CCOC(=O)C1Cn2c(nc3c(c2=O)C(C)(CC)Cc2ccccc2-3)S1` (stereo not given), -5.87% (inactive). With `COc1ccc(-n2c(C)cc(C(=O)CN3C(=O)NC4(CCc5ccccc54)C3=O)c2C)cc1` (stereo not given), the inhibition was -0.58% (inactive). For `COc1cccc(NC(=S)C(C#N)=C2N(C)c3ccccc3N2C)c1` the value was -5.1% (inactive). To `Cc1cc(S(=O)(=O)NC2CCCC2)ccc1-n1cnnn1` belongs -17.6% (inactive); to `COc1cccc(CNC(=O)C(=O)NCCC2CCCCN2S(=O)(=O)c2ccc(C)cc2)c1` (stereo not given), 18.4% (active). For `COc1ccc(CNC(=O)CN2C(=O)c3ccccc3S2(=O)=O)cc1` the value was -0.78% (inactive); for `Cc1ccc(C(=O)NCCc2nnc(SCC(=O)Nc3cccc(C(=O)O)c3)n2C)cc1`, -8.53% (inactive).

Turning to `Cc1c(Cl)c([N+](=O)[O-])nn1CC(=O)NCC1CCCO1` (stereo not given), the inhibition is -4.95% (inactive).

Consider `Cc1oc2cc(Br)c(O)c(Br)c2c1C(=O)c1ccccc1`, for which the inhibition was -3.49% (inactive). To `O=C1C=C(c2ccc(Cl)cc2)C(=O)N1Nc1ccccc1` belongs -3.83% (inactive); to `O=C(Nc1ccc(Br)cc1F)C1CC(=O)N(C2CCCCC2)C1` (stereo not given), -4.05% (inactive); to `CC1CCCCC1NC(=O)COC(=O)Cc1ccc(Br)cc1` (stereo not given), -1.84% (inactive). For `CCN(CC)S(=O)(=O)c1ccc(N2CCOCC2)c(NC(=O)C2CSC3(C)CCC(=O)N23)c1` (stereo not given) the value was -5.18% (inactive); for `CCn1c(O)c(N=NC2=NC(=O)CS2)c2cc(C)ccc21`, 3.93% (inactive).

Consider `Cc1ccc(CN2CCNC(=O)C2CC(=O)NCc2csc(C(C)C)n2)cc1` (stereo not given), for which the inhibition is -0.36% (inactive). Take `CC(C)(CNC(=O)c1ccc(Cl)c(S(=O)(=O)N2CCc3ccccc3C2)c1)N1CCOCC1`: the inhibition is -11.2% (inactive). Turning to `CC(C(=O)NC1CCCCC1)N1C(=O)c2cccc3cccc1c23` (stereo not given), the inhibition was 5.31% (inactive).

Consider `CCN(CC(=O)Nc1c(F)cccc1F)C(=O)c1ccc(-c2ccc(C(C)=O)cc2)o1`, for which the inhibition was 1.58% (inactive). With `CC(C)(C)c1ccc(C(=O)NCc2nnc(SCC(=O)N3CCCc4ccccc43)n2-c2ccccc2)cc1`, the inhibition is -6.84% (inactive). For `COC(=O)CN(c1cccc(C(C)=O)c1)S(C)(=O)=O` the value was -2.17% (inactive).

Turning to `CC(C)(C)c1ccc(C(CC(=O)O)NS(=O)(=O)Cc2ccccc2)cc1` (stereo not given), the inhibition was -9.83% (inactive). As for `C=CCC1(C(=O)N(C)Cc2ccccc2)CCN(C(=O)OC(C)(C)C)CC1`, the inhibition is -8.43% (inactive). As for `CSc1ncnc2c1ncn2CC(=O)C1CCC2C3CCC4=CC(=O)CCC4(C)C3CCC12C` (stereo not given), the inhibition was -3.91% (inactive). To `COc1ccc(C2CC(=O)NC(=O)C2)cc1` belongs -0.2% (inactive). To `Cc1ccc(S(=O)(=O)N(CC(=O)N2CCc3ccccc3C2)c2cccc(Cl)c2)cc1` belongs -9% (inactive); to `COc1cccc(-n2c(=S)sc3c(=O)n(-c4ccccc4OC)c(SCC4OCCO4)nc32)c1`, -13.4% (inactive); to `O=C(N[C@@H]1C/C=C\C[C@@H](CC(=O)N(CCO)Cc2ccccc2)C(=O)N[C@H](Cc2ccccc2)COC1=O)OCC1c2ccccc2-c2ccccc21`, -7.62% (inactive). To `Cc1nc(-c2ccccc2)sc1-c1nnc(C2CC2)o1` belongs -8.96% (inactive); to `CCc1ccc(N2CC(C(=O)Nc3ccc(S(=O)(=O)Nc4nccs4)cc3)CC2=O)cc1` (stereo not given), 10.1% (inactive). Consider `COc1ccc(NC(=O)C2COc3ccccc3O2)cc1` (stereo not given), for which the inhibition was 1.47% (inactive). To `Cc1ccc(-c2c[n+](=O)c3c(n2[O-])CCC3)cc1` belongs -7.98% (inactive).

With `COc1ccccc1CCC(=O)NNC(=O)c1ccncc1`, the inhibition is -23.1% (inactive). To `CCCCn1c(N)c(N(CC(C)C)C(=O)c2cccc(S(=O)(=O)N3CC(C)OC(C)C3)c2)c(=O)[nH]c1=O` (stereo not given) belongs -3.78% (inactive). For `C=CCNC(=O)COC(=O)c1ccccc1C(=O)N(C)C1CCCCC1` the value was 18.3% (active); for `O=c1oc2ccc(C#CC3(O)CCCCC3)cc2cc1-n1cc(-c2ccsc2)nn1`, 3.02% (inactive).

As for `Cc1cc(NC(=O)CCC(=O)N(CC(=O)NCC2CCCO2)c2ccccc2)no1` (stereo not given), the inhibition is 18.5% (active).

As to `COc1ccccc1S(=O)(=O)NCc1ccc(C(=O)N(C)Cc2ccc(F)cc2)cc1`, the inhibition is 4.86% (inactive). Consider `C/C(=N/NC(=O)c1ccncc1)c1ccc2c(c1)OCO2`, for which the inhibition is -5.5% (inactive). To `CC(NC(=O)COC(=O)C1CCN(S(=O)(=O)c2ccccc2C(F)(F)F)CC1)c1ccccc1` (stereo not given) belongs -5.89% (inactive). In the case of `CN(CCCC(=O)Nc1nccs1)S(=O)(=O)c1ccc(Cl)cc1`, the inhibition was -8.75% (inactive). To `CCCCn1c(=O)c(C(C)=O)c(O)c2ccccc21` belongs 18.1% (active).

In the case of `COc1ccc(NC2=CC(=S)NC(C)(C)C2)cc1`, the inhibition was -18.1% (inactive). For the compound `NC(=O)C1(N2CCCCC2)CCN(C(=O)c2ccc(C#Cc3ccccc3)o2)CC1`, the inhibition is -7.6% (inactive). With `COc1ccc(NC(=O)CCC(=O)Nc2nnc(C3CCCCC3)s2)cc1`, the inhibition was -6.36% (inactive). For `CCN(CC)CCNC(=O)c1ccc(NC(=O)c2c(F)cccc2Cl)cc1` the value was -3.23% (inactive). As for `COc1ccc(C(F)(F)F)cc1N/C=C\c1nnnn1-c1ccc(C)cc1`, the inhibition was -1.14% (inactive). To `O=C(/C(=N\O)n1cncn1)c1ccc(Br)cc1Br` belongs -6.03% (inactive). To `COc1ccccc1-c1n[nH]c2c1[C@H](C)CC[C@H]2C(C)C` belongs -2.28% (inactive); to `COc1ccc(C(=O)NC2CC2)cc1OC1CCN(C/C=C/c2ccccc2)CC1`, 0.64% (inactive).

As for `Cc1ccc(NC(=O)CN(C)C(=O)c2ccc(Br)o2)cc1`, the inhibition is -14.7% (inactive).

As for `CCOC(=O)N1CCN(Cc2nc3cc(NC(=O)CC)ccc3n2CC)CC1`, the inhibition is -8.27% (inactive). For `CC(C)C[C@H]1CN=C(Nc2ccccc2)N1CC1CCCCC1` the value was -2.92% (inactive).
